Records with an inconclusive call do not appear. The source made the active and inactive calls. Unless noted, calls follow the shape of the dose curve; as a rule, active = well fitted curve in the direction sought with a large enough effect in the repeat runs; inconclusive = weak or mixed curves; inactive = no such curve, though single readings can be large; an effect the other way counts as inactive or inconclusive.
Experiments:
[1] = qHTS assay to identify small molecule agonists of the vitamin D receptor (VDR) signaling pathway - cell viability counter screen (AID 743224); also: series mostly up to about 63 µM; % is scaled to controls: 0 for no effect and ±100 for the full control effect; nearly all actives have a fitted effect of over 50% in size
Procedure, shortened: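 Cells: VDR-bla, 2,000/well, settled 4 h. Treatment: compounds in DMSO, 16 h, 37C/5% CO2. Readout: CellTiter-Glo luminescence after 30 min RT.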

[2] = qHTS assay to identify small molecule agonists of the NFkB signaling pathway (AID 1159509; active = well fitted curve in the direction sought with a large enough effect in the signal ratio in the repeat runs, not every such curve was filed as active; the % refers to the signal ratio; also: series mostly up to about 61 µM; % is scaled to controls: 0 for no effect and ±100 for the full control effect)
Procedure, shortened: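 Pathway activation was measured in ME-180 cells stably expressing beta-lactamase under NF-kB response element control. Substrate cleavage was read as the 460/530 nm emission shift after 5 hr compound incubation.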

[3] = qHTS assay to identify small molecule agonists of the NFkB signaling pathway - cell viability counter screen (AID 1159515; calls by dose curve; also: series mostly up to about 61 µM; % is scaled to controls: 0 for no effect and ±100 for the full control effect; nearly all actives have a fitted effect of over 55% in size)
Procedure, shortened: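 Cells are seeded (2,000 NFkB-bla ME-180 per well), rested overnight, and dosed with DMSO-dissolved compounds for 5 hr at 37 C. Viability is then read by CellTiter-Glo luminescence after 30 min at room temperature.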

[4] = qHTS assay to identify small molecule agonists of the endoplasmic reticulum stress response signaling pathway (AID 1159516; active = well fitted activation curve with a large enough effect in the signal ratio in the repeat runs, not every such curve was filed as active; the % refers to the signal ratio; also: % is scaled to controls: 0 for no effect and ±100 for the full control effect)
Procedure, shortened: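 Cells are seeded at 1,500 per well and incubated overnight. Compounds in DMSO are added for 5 hr at 37 C, then beta-lactamase FRET substrate for 2 hr at room temperature, and fluorescence at 460 and 530 nm is measured.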

[5] = qHTS assay to identify small molecule agonists of the endoplasmic reticulum stress response signaling pathway - cell viability counter screen (AID 1159517; calls by dose curve;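 also: HeLa cells carrying an ER stress response element beta-lactamase reporter; series mostly up to about 61 µM; % is scaled to controls: 0 for no effect and ±100 for the full control effect; nearly all actives have a fitted effect of over 50% in size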)
Procedure, shortened: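 ESRE-bla HeLa cells (1,500/well) were plated overnight at 37 C and exposed to compounds for 5 hr. After the 2 hr beta-lactamase substrate read, CellTiter-Glo went into the same wells, and luminescence was read after 30 min at room temperature.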

[6] = qHTS assay to identify small molecule antagonists of the retinoid-related orphan receptor gamma (ROR-gamma) signaling pathway - cell viability counter screen (AID 1159520); also: % is scaled to controls: 0 for no effect and ±100 for the full control effect; nearly all actives have a fitted effect of over 50% in size
Procedure, shortened: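 Cytotoxicity was read from cellular ATP (CellTiter-Glo luminescence) after 16 hr at 37 C with 1 uM doxycycline induction. The inducer was added 2 hr after compound transfer to Tet-on ROR gamma CHO cells.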

[7] = target: Nuclear receptor ROR-gamma (Homo sapiens) (UniProt P51449); experiment: qHTS assay to identify small molecule antagonists of the retinoid-related orphan receptor gamma (ROR-gamma) signaling pathway (AID 1159521; also: top concentration of the series differs between compounds; % is scaled to controls: 0 for no effect and ±100 for the full control effect; nearly all actives have a fitted effect of over 50% in size)
Procedure, shortened: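 Antagonist read-out: drop in luminescence (ONE-Glo) from an RORE-LUC reporter in CHO cells with doxycycline-inducible ROR-gamma; 2 hr compound pretreatment, 1 uM doxycycline, 16 hr incubation at 37 C.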

[8] = qHTS assay to identify small molecule agonists of the AP-1 signaling pathway - cell viability counter screen (AID 1159525; calls by dose curve; also: nearly all actives have a fitted effect of over 55% in size)
Procedure, shortened: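 Intracellular ATP by Cell Titer Glo luminescence (30 min, RT) in the same ME-180 AP-1-bla wells after the 5 h compound exposure at 37 °C. Normalised to tetra n-octyl ammonium bromide and DMSO controls.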

[9] = qHTS assay to identify small molecule agonists of the AP-1 signaling pathway (AID 1159526; calls by dose curve; also: % is scaled to controls: 0 for no effect and ±100 for the full control effect)
[10] = target: Retinoic acid receptor RXR-alpha (Homo sapiens) (UniProt P19793); experiment: qHTS assay to identify small molecule agonists of the RXR signaling pathway (AID 1159527; calls by dose curve; also: % is scaled to controls: 0 for no effect and ±100 for the full control effect; nearly all actives have a fitted effect of over 35% in size)
Procedure, shortened: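 Agonist-mode beta-lactamase reporter assay: HEK 293T RXR-alpha-UAS-bla cells treated 16 hr at 37 C with compounds, 9-cis retinoic acid as positive control. LiveBLAzer FRET substrate, 405 nm excitation, 460/530 nm emission.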

[11] = qHTS assay to identify small molecule agonists of the RXR signaling pathway - cell viability counter screen (AID 1159529)
Procedure, shortened: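 CellTiter-Glo luminescence gave viability in the wells also read for beta-lactamase. Cells (RXR-alpha-UAS-bla HEK 293T, 2% charcoal-stripped FBS medium) had 5 hr plating, then 16 hr compound exposure at 37 C; tetraoctyl ammonium bromide served as positive control.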

[12] = qHTS assay to identify small molecule antagonists of the retinoid acid receptor (RAR) signaling pathway - cell viability counter screen (AID 1159551); also: % is scaled to controls: 0 for no effect and ±100 for the full control effect; nearly all actives have a fitted effect of over 35% in size
Procedure, shortened: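 Cells (C3RL4) are plated, incubated overnight, dosed with compound in DMSO, then given retinol at 1 uM final. After 6 h at 37 C, CellTiter-Glo is added and luminescence read following 30 min at room temperature.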

[13] = qHTS assay to identify small molecule antagonists of the retinoic acid receptor (RAR) signaling pathway (AID 1159552)
Procedure, shortened: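 Luminescent RARE reporter read-out in C3RL4 cells: 6 hr co-treatment at 37 C of test compounds with retinol at 1 uM final. Cells plated overnight beforehand; luciferase reagent incubated 30 min at room temperature before reading.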

[14] = qHTS assay to identify small molecule agonists of the retinoic acid receptor (RAR) signaling pathway (AID 1159553); also: % is scaled to controls: 0 for no effect and ±100 for the full control effect
Procedure, shortened: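 Seed C3RL4 reporter cells at 1,000 per well and incubate overnight at 37 C. Add compounds in DMSO, incubate 6 hr. Add luciferase reagent, wait 30 min at room temperature, read luminescence.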

[15] = qHTS assay to identify small molecule antagonists of the estrogen related receptor (ERR) signaling pathway from Tox21 library - cell viability counter screen (AID 1224834); also: % is scaled to controls: 0 for no effect and ±100 for the full control effect; nearly all actives have a fitted effect of over 30% in size
Procedure, shortened: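 ERR cells, 2,000/well; 6 h settle at 37 C/5% CO2; pin-tool compound transfer in DMSO; 17.5 h at 37 C; CellTiter-Fluor, 30 min; fluorescence intensity.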

[16] = target: Luciferin 4-monooxygenase (Photinus pyralis) (UniProt P08659); experiment: qHTS assay to identify small molecule inhibitors of firefly luciferase (AID 1224835); also: series mostly up to about 120 µM; % is scaled to controls: 0 for no effect and ±100 for the full control effect; nearly all actives have a fitted effect of over 25% in size
Procedure, shortened: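 Inhibition of purified Photinus luciferase is measured by luminescence. Substrate levels (D-luciferin, ATP) sit at their KM values. Each compound is tested in a concentration series.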

[17] = qHTS assay to identify small molecule agonists of the constitutive androstane receptor (CAR) signaling pathway - cell viability counter screen (AID 1224836); also: series mostly up to about 92 µM; % is scaled to controls: 0 for no effect and ±100 for the full control effect; nearly all actives have a fitted effect of over 45% in size
Procedure, shortened: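 Cell viability multiplexed with the CAR agonist screen: CellTiter-Fluor fluorescence after 23 hr at 37 C. HepG2-CYP2B6-hCAR cells got compounds at 15 concentrations with PK11195 at 0.75 uM final.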

[18] = qHTS assay to identify small molecule antagonists of the constitutive androstane receptor (CAR) signaling pathway - cell viability counter screen (AID 1224837); also: series mostly up to about 92 µM; % is scaled to controls: 0 for no effect and ±100 for the full control effect; nearly all actives have a fitted effect of over 45% in size
Procedure, shortened: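 Viability was measured with CellTiter-Fluor in a HepG2 line carrying stably transfected hCAR and a CYP2B6-2.2kb construct. Cells were exposed for 23 hr at 37 C to 15 compound concentrations with 50 nM CITCO as agonist.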

[19] = target: Nuclear receptor subfamily 1 group I member 3 (Homo sapiens) (UniProt Q14994); experiment: qHTS assay to identify small molecule antagonists of the constitutive androstane receptor (CAR) signaling pathway (AID 1224838);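 also: HepG2 cells stably expressing hCAR with CYP2B6 luciferase reporter stimulated by CITCO; % is scaled to controls: 0 for no effect and ±100 for the full control effect; nearly all actives have a fitted effect of over 40% in size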
Procedure, shortened: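 Antagonist mode used CITCO at a final 50 nM to activate CAR in human hepatoma HepG2 cells carrying stable hCAR and a 2.2 kb CYP2B6 promoter-luciferase construct. Compounds were tested at 15 concentrations over 24 h, with luminescence as the end point.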

[20] = qHTS assay to identify small molecule antagonists of the vitamin D receptor (VDR) signaling pathway - cell viability counter screen (AID 743225)
Procedure, shortened: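 Cytotoxicity counter screen read by CellTiter-Glo luminescence (30 min, room temperature) in the same wells as the VDR-bla antagonist readout. HEK 293T VDR-UAS-bla cells had 16 h at 37C with compound and 3 nM (final) 1-alpha,25-dihydroxyvitamin D3, then 2 h with FRET substrate.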

Chain of Retinoic acid receptor RXR-alpha (Homo sapiens) (P19793 whole entry, looked up): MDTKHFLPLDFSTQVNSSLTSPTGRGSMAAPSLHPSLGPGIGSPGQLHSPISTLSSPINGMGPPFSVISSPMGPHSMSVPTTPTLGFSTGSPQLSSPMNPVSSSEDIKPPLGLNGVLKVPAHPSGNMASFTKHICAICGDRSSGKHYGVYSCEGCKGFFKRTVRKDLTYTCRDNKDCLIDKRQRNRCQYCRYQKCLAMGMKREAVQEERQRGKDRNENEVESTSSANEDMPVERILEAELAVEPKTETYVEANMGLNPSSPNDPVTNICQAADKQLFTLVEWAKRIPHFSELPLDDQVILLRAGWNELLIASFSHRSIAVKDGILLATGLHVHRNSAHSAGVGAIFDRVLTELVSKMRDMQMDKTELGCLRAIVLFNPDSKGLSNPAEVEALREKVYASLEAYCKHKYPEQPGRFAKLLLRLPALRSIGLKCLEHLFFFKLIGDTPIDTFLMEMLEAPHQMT
Chain of Luciferin 4-monooxygenase (Photinus pyralis) (P08659 whole entry, looked up): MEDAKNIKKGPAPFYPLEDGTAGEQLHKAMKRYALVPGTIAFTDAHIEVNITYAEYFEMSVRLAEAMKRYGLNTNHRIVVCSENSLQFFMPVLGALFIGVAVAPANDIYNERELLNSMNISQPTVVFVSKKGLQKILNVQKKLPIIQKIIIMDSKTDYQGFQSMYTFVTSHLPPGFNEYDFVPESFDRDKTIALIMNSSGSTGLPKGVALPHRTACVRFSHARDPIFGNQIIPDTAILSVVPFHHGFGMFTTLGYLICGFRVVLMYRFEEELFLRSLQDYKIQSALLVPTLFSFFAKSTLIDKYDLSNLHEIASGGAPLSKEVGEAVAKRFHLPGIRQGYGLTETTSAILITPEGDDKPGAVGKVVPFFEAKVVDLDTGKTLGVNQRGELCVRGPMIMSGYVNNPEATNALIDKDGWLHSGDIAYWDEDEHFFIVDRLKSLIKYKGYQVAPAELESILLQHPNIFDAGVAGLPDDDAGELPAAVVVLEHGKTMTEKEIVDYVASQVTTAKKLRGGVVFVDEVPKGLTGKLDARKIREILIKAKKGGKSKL
Chain of Nuclear receptor subfamily 1 group I member 3 (Homo sapiens) (Q14994 whole entry, looked up): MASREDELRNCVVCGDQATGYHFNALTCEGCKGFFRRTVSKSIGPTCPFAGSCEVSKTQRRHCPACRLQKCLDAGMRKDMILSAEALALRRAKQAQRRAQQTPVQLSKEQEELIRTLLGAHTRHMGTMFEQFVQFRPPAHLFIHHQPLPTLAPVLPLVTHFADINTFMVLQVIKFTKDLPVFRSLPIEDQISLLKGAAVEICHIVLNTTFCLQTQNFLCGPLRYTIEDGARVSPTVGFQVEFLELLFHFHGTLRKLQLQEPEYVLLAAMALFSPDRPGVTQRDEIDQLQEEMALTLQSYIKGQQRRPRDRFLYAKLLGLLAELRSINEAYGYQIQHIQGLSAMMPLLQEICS

Cc1ccc(C(=O)O)cc1[N+](=O)[O-]
inactive: outcome [1] | outcome [2] | outcome [3] | outcome [4] | outcome [5] | outcome [6] | outcome [7] | outcome [8] | outcome [9] | Potency [10] | outcome [11] | outcome [12] | outcome [13] | Potency [14] | outcome [15] | Potency [16] | outcome [17] | outcome [18] | Potency [19]

CC1(C)CC(OC(=O)CCCCCCCCC(=O)OC2CC(C)(C)NC(C)(C)C2)CC(C)(C)N1
inactive: outcome [1] | outcome [2] | outcome [3] | outcome [4] | outcome [5] | activity, negative = cytotoxicity [6] 1.22% [at 19 µM] | activity change, negative = inhibition [7] 5.06% [at 19 µM] | viability change, negative = cytotoxic [8] -4.65% [at 15.8 µM] | activation [9] 13.3% [at 15.8 µM] | activation [10] -1.61% [at 15.8 µM] | activity change, negative = cytotoxicity [11] -17.6% [at 15.8 µM] | activity change, negative = cytotoxicity [12] -0.597% [at 19 µM] | activity, negative = inhibition [13] 10.8% [at 19 µM] | Potency [14] | viability change, negative = cytotoxic [15] -0.749% [at 19 µM] | activity change, negative = inhibition [16] 0.839% [at 23.6 µM] | viability change, negative = cytotoxic [17] -0.169% [at 19 µM] | activity change, negative = cytotoxicity [18] -3.96% [at 19 µM] | activity, negative = inhibition [19] 7.36% [at 19 µM]

CCCC(=O)OCCC(C)CCC=C(C)C (centres undefined)
inactive: outcome [1] | outcome [2] | outcome [3] | outcome [4] | outcome [5] | outcome [6] | outcome [7] | outcome [8] | outcome [9] | Potency [10] | outcome [11] | outcome [12] | outcome [13] | Potency [14] | outcome [15] | Potency [16] | outcome [17] | outcome [18] | Potency [19]

CCc1occc(=O)c1O
inactive: outcome [1] | outcome [2] | outcome [3] | outcome [4] | outcome [5] | outcome [6] | outcome [7] | outcome [8] | outcome [9] | Potency [10] | outcome [11] | outcome [12] | outcome [13] | Potency [14] | outcome [15] | Potency [16] | outcome [17] | outcome [18] | Potency [19]

CC(=O)CC(=O)OC(C)(C)C
inactive: outcome [1] | outcome [2] | outcome [3] | outcome [4] | outcome [5] | outcome [6] | outcome [7] | outcome [8] | outcome [9] | Potency [10] | outcome [11] | outcome [12] | outcome [13] | Potency [14] | outcome [15] | Potency [16] | outcome [17] | outcome [18] | Potency [19]

O=C1CCCCO1
inactive: outcome [1] | outcome [2] | outcome [3] | outcome [4] | outcome [5] | outcome [6] | outcome [7] | outcome [8] | outcome [9] | Potency [10] | outcome [11] | outcome [12] | outcome [13] | Potency [14] | outcome [15] | Potency [16] | outcome [17] | outcome [18] | Potency [19]

CC(C)C[C@@H]1[C@H](c2ccccc2)OC(=O)N1CCCN1CCCCCC1
inactive: outcome [1] | outcome [20] | outcome [2] | outcome [3] | outcome [4] | outcome [5] | outcome [6] | outcome [7] | outcome [8] | outcome [9] | Potency [10] | outcome [11] | outcome [12] | outcome [13] | Potency [14] | outcome [15] | Potency [16] | outcome [17] | outcome [18] | Potency [19]

CC(C)OC(=O)CCC(=O)OC(C)C
inactive: outcome [1] | outcome [20] | outcome [2] | outcome [3] | outcome [4] | outcome [5] | outcome [6] | outcome [7] | outcome [8] | outcome [9] | Potency [10] | outcome [11] | outcome [12] | outcome [13] | Potency [14] | outcome [15] | Potency [16] | outcome [17] | outcome [18] | Potency [19]

Source: PubChem BioAssay (Tox21)
